This passage reports AC50 and outcome results from PubChem BioAssay (EPA / NIEHS).

Inconclusive results are not listed. Activity calls are given as the source filed them. The calls were made as follows, unless noted: active = hit-call score of the fitted dose curve at least 0.9, where 1 is the maximum; inactive = score below 0.9.

Assay [1] is described as follows: CCTE_Padilla_ZF_Score.Edema: CCTE's 144 Hour Post-fertilization zebrafish Assay Score for Edema Malformation, Padilla Lab (AID 2284406). The method, boiled down: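 Edema scored at 6 dpf by two blinded observers under a stereo microscope, in single outbred wild-type larvae exposed from 6-8 hpf in sealed wells (Hanks', 26C, 14:10 h light) and chemical-free after a 5 dpf rinse.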

Assay [2] is described as follows: CCTE_Padilla_ZF_Score.Spine: CCTE's 144 Hour Post-fertilization zebrafish Assay Score for Spine Malformation, Padilla Lab (AID 2284407). The method, boiled down: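 Spine malformation scored at 6 dpf by two independent blinded observers under stereomicroscope, after static sealed exposure from 6–8 hpf at 26C in Hanks' solution with rinse on 5 dpf. Positive-direction fit against DMSO control.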

The nature of assay [3]: CCTE_Padilla_ZF_Score.Swim_bladder: CCTE's 144 Hour Post-fertilization zebrafish Assay Score for Swim Bladder Malformation, Padilla Lab (AID 2284408). The method, boiled down: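 Swim bladder inflation scored at 6 dpf by two blinded observers under a stereo microscope. Exposure ran from 6–8 hpf in sealed wells of 10% Hanks' at 26C, with rinsing at 5 dpf; DMSO served as baseline.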

Assay [4] in a line: CCTE_Padilla_ZF_Score.Position: CCTE's 144 Hour Post-fertilization zebrafish Assay Score for Position, Padilla Lab (AID 2284409). The method, boiled down:
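Wild-type zebrafish embryos (with chorions) exposed singly from 6–8 hpf in sealed wells of Hanks' solution at 26C, rinsed at 5 dpf. At 6 dpf, blinded assessors scored abnormal water-column position by brightfield stereomicroscopy, relative to DMSO.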

Assay [5] in a line: CCTE_Padilla_ZF_Score.Living: CCTE's 144 Hour Post-fertilization zebrafish Assay Score for Viability, Padilla Lab (AID 2284410).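 Also: larval death at 6 dpf judged by absent heartbeat or coagulation.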 The method, boiled down: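 Mortality at 6 dpf, judged as absent heartbeat or coagulation by two blinded observers, after sealed static exposure beginning at 6–8 hpf at 26C. Larvae were rinsed free of chemical at 5 dpf, and activity was fitted relative to DMSO.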

The nature of assay [6]: CCTE_Padilla_ZF_Score.General: CCTE's 144 Hour Post-fertilization zebrafish Assay Score for General Malformation, Padilla Lab (AID 2284411). The method, boiled down:
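Malformation, death and hatching were scored at 6 dpf by two blinded observers under a stereo microscope. Embryos were dosed singly from 6-8 hpf in sealed plates of 10% Hanks' at 26C and rinsed on 5 dpf; DMSO baseline.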

Assay [7] can be described thus: CCTE_Padilla_ZF_Score.Tail: CCTE's 144 Hour Post-fertilization zebrafish Assay Score for Tail Malformation, Padilla Lab (AID 2284414). The method, boiled down: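 Tail malformations were scored at 6 dpf by two blinded assessors under a stereo microscope. Chorionated embryos had been exposed from 6-8 hpf in sealed wells of 10% Hanks' at 26 C, then rinsed free of chemical at 5 dpf.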

A short description of assay [8]: CCTE_Padilla_ZF_Score.Blood_pooling: CCTE's 144 Hour Post-fertilization zebrafish Assay Score for Blood Pooling, Padilla Lab (AID 2284415). The method, boiled down: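 Blood pooling was scored at 6 dpf under a stereo microscope by two blinded assessors, fitted upward against DMSO. Single embryos were dosed at 6–8 hpf in 10% Hanks', kept sealed at 26C (14:10 h cycle) and rinsed at 5 dpf.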

Assay [9] is described as follows: CCTE_Padilla_ZF_Score.Any: CCTE's 144 Hour Post-fertilization zebrafish Assay Score for Any Mortality or Malformation, Padilla Lab (AID 2284416). The method, boiled down: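 Wild-type zebrafish embryos with chorions, one per well in 10% Hanks' from 6–8 hpf, dosed in sealed plates at 26 C, 14:10 h light:dark; rinsed at 5 dpf; blinded scoring at 6 dpf for death or malformation, versus DMSO.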

Assay [10] in a line: TAMU_PeakParms_SingleDonor1434_Chronotropy: Texas A&M University (TAMU) 1.5-hr Human Induced Pluripotent Stem Cell (iPSC)-derived Cardiomyocytes Calcium (Ca+2) Flux Assay for Cardiotoxicity: Chronotropy (changes in peak frequency) (AID 2284217). As to conditions: actives raise or lower the signal. The method, boiled down: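 Beat frequency of single-donor iPSC cardiomyocytes was recorded through a calcium-sensitive dye 1.5 hours after exposure to four concentrations up to 100 uM. An EC05 point of departure was derived.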

Assay [11] is described as follows: TAMU_PeakParms_SingleDonor1434_QT: Texas A&M University (TAMU) 1.5-hr Human Induced Pluripotent Stem Cell (iPSC)-derived Cardiomyocytes Calcium (Ca+2) Flux Assay for Cardiotoxicity: QT (decay-rise ratio) (AID 2284235; active = hit-call score of the fitted dose curve at least 0.9, where 1 is the maximum). The method, boiled down: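 Decay/rise ratio of calcium-flux fluorescence scored after 90 min exposure (37C) of donor 1434 iPSC cardiomyocytes to 0.2–100 uM (0.5% DMSO). Beat-cessation and severe-notch points removed; POD is EC05, a 5% rise over DMSO.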

The nature of assay [12]: TAMU_PeakParms_SingleDonor1434_Asystole: Texas A&M University (TAMU) 1.5-hr Human Induced Pluripotent Stem Cell (iPSC)-derived Cardiomyocytes Calcium (Ca+2) Flux Assay for Cardiotoxicity: Asystole (quiescence of beating) (AID 2284328; active = hit-call score of the fitted dose curve at least 0.9, where 1 is the maximum). The method, boiled down:
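Donor 1434 iPSC-cardiomyocytes exposed 90 min at 37C, 5% CO2, to 0.2, 1, 10 and 100 uM in 0.5% DMSO. Ca2+ dye fluorescence gave average peak frequency; POD is EC95, a 95% beat-rate drop versus controls.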

Assay [13] concerns the target Nuclear receptor subfamily 1 group I member 3 (Homo sapiens) (UniProt Q14994). The assay can be described thus: ATG_CAR_TRANS: Attagene TRANS-FACTORIAL HepG2 Assay for human Constitutive Androstane Receptor (CAR) (AID 2282969; active = hit-call score of the fitted dose curve at least 0.9, where 1 is the maximum;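 also: activators raise reporter mRNA above DMSO so AC50 marks induction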). The note with it: HepG2 Attagene TRANS-FACTORIAL CAR reporter. The method, boiled down:
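Transiently transfected HepG2, multiplex TRANS reporters (CAR-Gal4 chimera driving GAL4-UAS reporter). 24 h dosing. Readout: reporter transcript by RT-PCR + capillary electrophoresis, fluorescence intensity; positive direction vs DMSO.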

Assay [14] is described as follows: CEETOX_H295R_11DCORT: CeeTox H295R High-throughput Steroidogenesis Assay for 11-Deoxycortisol (11DCORT) (AID 2283432). As to conditions: actives raise or lower the signal. The method, boiled down:
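Adrenal carcinoma line H295R, run per OECD 456 with minor changes, was forskolin-stimulated (10 uM, 48 h) before a 48 h chemical exposure at 0.1% DMSO. Secreted 11-deoxycortisol was quantified by HPLC-MS/MS.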

Assay [15] can be described thus: CEETOX_H295R_OHPREG: CeeTox H295R High-throughput Steroidogenesis Assay for OH-Pregnenolone (OHPREG) (AID 2283434). The note with it: actives raise or lower the signal. The method, boiled down:
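H295R, 10 uM forskolin pre-stim 48 h; test chemical 48 h, 0.1% DMSO final. MTBE extraction, reverse-phase C18 HPLC-ESI+ MS/MS of medium. Gain/loss vs DMSO; viability by MTT in same wells.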

A short description of assay [16]: CEETOX_H295R_OHPROG: CeeTox H295R High-throughput Steroidogenesis Assay for OH-Progesterone (OHPROG) (AID 2283435). The note with it: actives raise or lower the signal. The method, boiled down:
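HPLC-MS/MS quantification of 17alpha-hydroxyprogesterone secreted by H295R cells after 48 h chemical exposure, following 48 h 10 uM forskolin prestimulation. Gain or loss of signal fitted relative to DMSO. Viability checked by MTT in the same wells.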

Assay [17] is described as follows: CEETOX_H295R_CORTIC: CeeTox H295R High-throughput Steroidogenesis Assay for Corticosterone (CORTIC) (AID 2283437).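 Also: corticosterone secreted into medium quantified by mass spectrometry.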 The note with it: actives raise or lower the signal. The method, boiled down: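 48 h forskolin (10 uM) prestim, then 48 h chemical exposure, final DMSO 0.1%. Readout: corticosterone in medium by LC-MS/MS after MTBE extraction. Gain/loss fit vs DMSO; MTT viability in same wells.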

Assay [18] in a line: CEETOX_H295R_CORTISOL: CeeTox H295R High-throughput Steroidogenesis Assay for Cortisol (AID 2283438).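 Also: cortisol secreted into medium quantified by LC-MS/MS.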 As to conditions: actives raise or lower the signal. The method, boiled down:
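Read-out: cortisol in culture medium by reverse-phase C18 HPLC with ESI-positive tandem MS, after MTBE liquid-liquid extraction. Cells: human adrenal H295R, forskolin-primed (10 uM, 48 h) before 48 h chemical exposure in 0.1% DMSO.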

Assay [19] in a line: CEETOX_H295R_DOC: CeeTox H295R High-throughput Steroidogenesis Assay for DOC (AID 2283439). As to conditions: actives raise or lower the signal. The method, boiled down:
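Human adrenocortical H295R cells, passages up to 10, received 10 uM forskolin for 48 h before chemical addition. After another 48 h exposure in 0.1% DMSO, secreted DOC was measured by LC-MS/MS, with gain or loss fitted against DMSO controls.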

A short description of assay [20]: CEETOX_H295R_PROG: CeeTox H295R High-throughput Steroidogenesis Assay for Progesterone (PROG) (AID 2283442). The note with it: actives raise or lower the signal. The method, boiled down: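 Steps: seed H295R cells and let them adhere overnight; prime 48 h with 10 uM forskolin; dose with compound in DMSO at 0.1% final for 48 h; extract medium steroids with MTBE; measure progesterone by LC-MS/MS. MTT viability was run in the same wells.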

Sequence of Nuclear receptor subfamily 1 group I member 3 (Homo sapiens) (Q14994 whole entry, looked up, the tested form may be a part): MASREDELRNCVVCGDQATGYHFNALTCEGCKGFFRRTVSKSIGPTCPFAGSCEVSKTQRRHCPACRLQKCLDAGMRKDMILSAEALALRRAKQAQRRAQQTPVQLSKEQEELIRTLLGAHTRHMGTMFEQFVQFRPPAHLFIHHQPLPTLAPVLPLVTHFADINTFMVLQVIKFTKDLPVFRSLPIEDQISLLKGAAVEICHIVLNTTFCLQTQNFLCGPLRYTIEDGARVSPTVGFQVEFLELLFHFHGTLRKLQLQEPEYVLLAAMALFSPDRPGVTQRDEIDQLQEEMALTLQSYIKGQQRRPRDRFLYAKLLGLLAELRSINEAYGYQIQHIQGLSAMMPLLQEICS

In the case of `OC(C(F)(F)F)(C(F)(F)F)C(O)(C(F)(F)F)C(F)(F)F`, the AC50 (in general, the concentration at which the activity in the assay is half-maximal) in [1] was 2.66 µM (active); in assay [3], 2.66 µM (active); in [5], 11.8 µM (active); in [6], 1.18 µM (active); in [9] it was 2.21 µM (active). Further, the compound was called inactive in assay [2], in assay [4], in assay [7] and in assay [8].
For the compound `Nc1nc(N)c2nc(-c3ccccc3)c(N)nc2n1`, the result in assay [10], in assay [11] and in assay [12] was inactive.
`CCCCCCOC(=O)CCCCCCCC(=O)OCCCCCC`: the outcome in assay [13] was inactive.
On to `CCO[Si](CCCN)(OCC)OCC`, for which the compound was called inactive in assay [14], in assay [15], in assay [16], in assay [17], in [18] and in assay [19]. For the same compound, in [20], the result was inactive.
